Broadly, the IC50 is the concentration that gives 50% inhibition.

Unmarked numbers belong to inactive results. Calls of active or inactive are those of the source. How the calls were made is not given here.

This test in a line: Bfl-1 counter-screen inhibitors, SAR follow-up, counter-screen for UBC13 polyubiquitination inhibitor project, biochemical, set 4 (AID 602400). The following applies: Bfl-1 counterscreen for UBC13 inhibitors. A general note: Counterscreens check selectivity or assay interference.
Turning to `O=C(Nc1ccc(F)c(Cl)c1)C1CCN(c2ncnc3c2nc2n3CCCCC2)CC1`, the IC50 was greater than 100 µM. `O=C(NCC1CCN(Cc2cccc(Cl)c2)CC1)[C@H]1CCCN(c2ncnc3c2nc2n3CCCC2)C1`: the IC50 was greater than 100 µM.

As for `O=C(NCC1CCN(Cc2ccc(Cl)c(Cl)c2)CC1)C1CCCN(c2ncnc3c2nc2n3CCCC2)C1` (stereo not drawn), the IC50 is greater than 100 µM. Under `Cc1cccc(NC(=O)C2CCCN(c3ncnc4c3nc3n4CCCC3)C2)c1` (stereo not drawn) stands greater than 100 µM; under `COc1ccc(NC(=O)C2CCN(c3ncnc4c3nc3n4CCCCC3)CC2)cc1Cl`, greater than 100 µM. The result for `Cc1cc(C)cc(NC(=O)C2CCN(c3ncnc4c3nc3n4CCCC3)CC2)c1` reads 23.9 µM (active). For the compound `Cc1ccccc1CN1CCC(CNC(=O)C2CCCN(c3ncnc4c3nc3n4CCCCC3)C2)CC1` (stereo not drawn), the IC50 was greater than 100 µM. For `Cc1ccc(NC(=O)C2CCCN(c3ncnc4c3nc3n4CCCC3)C2)cc1F` (stereo not drawn), the IC50 was greater than 100 µM. Turning to `O=C(NCc1cccc(Cl)c1)C1CCCN(c2ncnc3c2nc2n3CCCC2)C1` (stereo not drawn), the IC50 is greater than 100 µM. In the case of `Cc1ccc(NC(=O)C2CCN(c3ncnc4c3nc3n4CCCCC3)CC2)cc1Cl`, the IC50 is greater than 100 µM. Turning to `O=C(NCCCN1CCN(c2ccc(F)cc2)CC1)C1CCCN(c2ncnc3c2nc2n3CCCCC2)C1` (stereo not drawn), the IC50 is greater than 100 µM. As to `O=C(NCC1CCN(Cc2cccc(Cl)c2)CC1)[C@@H]1CCCN(c2ncnc3c2nc2n3CCCCC2)C1`, the IC50 is greater than 100 µM. Consider `CN(CCNC(=O)C1CCN(c2ncnc3c2nc2n3CCCCC2)CC1)Cc1ccccc1`, for which the IC50 is greater than 100 µM. On to `Cc1ccc(NC(=O)C2CCCN(c3ncnc4c3nc3n4CCCC3)C2)cc1Br` (stereo not drawn), for which the IC50 was greater than 100 µM. Under `O=C(NCC1CCN(Cc2cccc(Cl)c2)CC1)[C@@H]1CCCN(c2ncnc3c2nc2n3CCCC2)C1` stands greater than 100 µM; under `O=C(NCc1ccc(Cl)c(Cl)c1)C1CCCN(c2ncnc3c2nc2n3CCCCC2)C1` (stereo not drawn), greater than 100 µM; under `Cc1cccc(NC(=O)C2CCN(c3ncnc4c3nc3n4CCCCC3)CC2)c1`, greater than 100 µM.

Consider `Cc1ccc(NC(=O)C2CCCN(c3ncnc4c3nc3n4CCCC3)C2)cc1C` (stereo not drawn), for which the IC50 was greater than 100 µM. As for `CC1CC(C)CN(C(=O)C2CCN(c3ncnc4c3nc3n4CCCCC3)CC2)C1` (stereo not drawn), the IC50 is greater than 100 µM.

Turning to `Cc1cc(Cl)ccc1NC(=O)C1CCN(c2ncnc3c2nc2n3CCCCC2)CC1`, the IC50 was greater than 100 µM. Under `O=C(NCC1CCN(Cc2cccc(Cl)c2)CC1)C1CCCN(c2ncnc3c2nc2n3CCCC2)C1` (stereo not drawn) stands greater than 100 µM; under `Cc1ccc(NC(=O)C2CCN(c3ncnc4c3nc3n4CCCCC3)CC2)c(Cl)c1`, greater than 100 µM; under `O=C(Nc1ccc(CN2CCCCC2)cc1)C1CCN(c2ncnc3c2nc2n3CCCCC2)CC1`, greater than 100 µM.

Turning to `O=C(NCC1CCN(Cc2ccc(Cl)cc2)CC1)C1CCCN(c2ncnc3c2nc2n3CCCCC2)C1` (stereo not drawn), the IC50 was greater than 100 µM.

In the case of `O=C(NCc1cccc(Cl)c1)C1CCN(c2ncnc3c2nc2n3CCCC2)CC1`, the IC50 was greater than 100 µM. Consider `Cc1ccc(NC(=O)C2CCN(c3ncnc4c3nc3n4CCCCC3)CC2)cc1C`, for which the IC50 was greater than 100 µM.

`O=C(Nc1cc(F)ccc1F)C1CCN(c2ncnc3c2nc2n3CCCCC2)CC1`: the IC50 is greater than 100 µM. Under `Cc1cc(C)cc(NC(=O)C2CCCN(c3ncnc4c3nc3n4CCCCC3)C2)c1` (stereo not drawn) stands greater than 100 µM; under `O=C(NCC1CCN(Cc2ccc(Cl)c(Cl)c2)CC1)C1CCCN(c2ncnc3c2nc2n3CCCCC2)C1` (stereo not drawn), greater than 100 µM; under `O=C(NCC1CCN(Cc2ccc(Cl)cc2)CC1)C1CCCN(c2ncnc3c2nc2n3CCCC2)C1` (stereo not drawn), 76.8 µM (active). Consider `O=C(NCC1CCN(Cc2ccccc2Cl)CC1)C1CCCN(c2ncnc3c2nc2n3CCCC2)C1` (stereo not drawn), for which the IC50 was greater than 100 µM. In the case of `O=C(NCC1CCN(Cc2cccc(Cl)c2)CC1)[C@H]1CCCN(c2ncnc3c2nc2n3CCCCC2)C1`, the IC50 is greater than 100 µM. Under `O=C(NCc1ccc(Cl)c(Cl)c1)C1CCN(c2ncnc3c2nc2n3CCCC2)CC1` stands greater than 100 µM.

`Cc1ccc(NC(=O)C2CCN(c3ncnc4c3nc3n4CCCCC3)CC2)cc1F`: the IC50 was greater than 100 µM. `Cc1ccc(NC(=O)C2CCN(c3ncnc4c3nc3n4CCCC3)CC2)cc1C`: the IC50 is 20.8 µM (active).

As for `Cc1ccc(NC(=O)C2CCN(c3ncnc4c3nc3n4CCCC3)CC2)cc1F`, the IC50 was greater than 100 µM.

Consider `COc1cc(Cl)c(C)cc1NC(=O)C1CCN(c2ncnc3c2nc2n3CCCCC2)CC1`, for which the IC50 was greater than 100 µM.

Consider `Cc1ccc(C)c(CN2CCC(CNC(=O)C3CCCN(c4ncnc5c4nc4n5CCCCC4)C3)CC2)c1` (stereo not drawn), for which the IC50 is greater than 100 µM.
